Measurements: PubChem BioAssay (NCATS)
“And” between values parts separate entries of the source, which are not always exact repeats. Identical values can stand only once. Results filed as inconclusive are left out. A structure can be active in one record and inactive in another. The source made the active and inactive calls. The call rests on the fitted dose curve; in most records, active means well fitted curve in the direction sought with a large enough effect; inconclusive means small, poorly fitted or top-dose-only effect, or another doubt; inactive means no such curve, though single readings can be large; an effect the other way counts as inactive or inconclusive.

Legend:
[1] = Identifying Small Molecule Inhibitors of Pancreatic Cancer Stem Cells (SN12C, Spheroid) (AID 1259360); settings: Potency: SN12C spheroid viability; further: potency means the concentration at half of the fitted maximal effect
Procedure, shortened: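 Viability is scored by CellTiter-Glo luminescence 48 h after dosing, expressed as percent activity against vehicle and no-cell references. Spheroid formats rely on cells cultured 14 days in stem cell media beforehand.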

[2] = P-glycoprotein substrates identified in KB-3-1 adenocarcinoma cell line, qHTS therapeutic library screen (AID 1346986); further: nearly all actives have a fitted effect of over 60% in size;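 further: potency means the concentration at half of the fitted maximal effect; potency is for cytotoxicity meaning loss of cell viability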
Procedure, shortened: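 Viability read by CellTiter-Glo after 72 h compound exposure in dose-response of KB-3-1 and KB-8-5-11 (P-gp-high) cells. Hits needed AC50 < 10 uM, >50% maximum response and curve class -1.1 to -2.4. Cherry-picks retested ± tariquidar, including pcDNA/MDR-19 HEK-293 pair.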

[3] = P-glycoprotein substrates identified in KB-8-5-11 adenocarcinoma cell line, qHTS therapeutic library screen (AID 1346987); further: nearly all actives have a fitted effect of over 65% in size; further: potency means the concentration at half of the fitted maximal effect
Procedure, shortened: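 Luminescence from CellTiter-Glo, read 5 min after addition, quantified survival of KB-8-5-11 (P-gp-overexpressing) cells exposed to compounds for 72 h. AC50 was derived from concentration-response curves.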

[4] = NS1 protein of Zika virus - qHTS assay to identify small molecule inhibitors in human HEK 293 cells (AID 1347053); further: nearly all actives have a fitted effect of over 55% in size; further: potency means the concentration at half of the fitted maximal effect
Procedure, shortened: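 Compound-treated (1 h pre-infection) HEK 293 cells infected with ZIKV MR766, MOI = 0.5; after 24 h at 37 C, NS1 read by TR-FRET; data normalized to uninfected and infected controls.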

[5] = qHTS of pediatric cancer cell lines to identify multiple opportunities for drug repurposing: Primary screen for DAOY cells (AID 1347090); further: nearly all actives have a fitted effect of over 55% in size; further: potency means the concentration at half of the fitted maximal effect
Procedure, shortened: (§1)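 Cell viability, CellTiter-Glo luminescence; 500-1,000 cells/well, 8- or 11-point titration, 48 h compound exposure at 37 degrees C, 5% CO2. Controls: DMSO neutral, bortezomib 2.3 µM final as positive.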

[6] = qHTS of pediatric cancer cell lines to identify multiple opportunities for drug repurposing: Primary screen for SJ-GBM2 cells (AID 1347091); further: potency means the concentration at half of the fitted maximal effect
Procedure, shortened: as §1

[7] = qHTS of pediatric cancer cell lines to identify multiple opportunities for drug repurposing: Primary screen for A673 cells (AID 1347092); further: nearly all actives have a fitted effect of over 45% in size; further: potency means the concentration at half of the fitted maximal effect
Procedure, shortened: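 Luminescence from CellTiter-Glo, taken after 15 min at room temperature, served as the proxy for metabolically active cells following 48 h treatment. Both potency and efficacy were taken from curves fitted to the titration data.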

[8] = qHTS of pediatric cancer cell lines to identify multiple opportunities for drug repurposing: Primary screen for SK-N-MC cells (AID 1347093); further: potency means the concentration at half of the fitted maximal effect
Procedure, shortened: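 Metabolically active cells were quantified by ATP-dependent luminescence (CellTiter-Glo, 15 min at room temperature) following 48 h treatment. Cells had been plated at 500-1,000 per well and settled for 5 h beforehand.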

[9] = Identifying Small Molecule Inhibitors of Pancreatic Cancer Stem Cells (Panc1, Adherent) (AID 1259362); settings: Potency: viability; further: potency means the concentration at half of the fitted maximal effect
Procedure, shortened: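 Endpoint: ATP-based luminescence, 48 h drug exposure. Bortezomib at 9.2 uM final as full-kill control; DMSO vehicle as negative control; activity normalized between vehicle and cell-free wells.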

[10] = qHTS of pediatric cancer cell lines to identify multiple opportunities for drug repurposing: Primary screen for BT-37 cells (AID 1347094); further: potency means the concentration at half of the fitted maximal effect
Procedure, shortened: (§2)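 CRCs from 8- or 11-point titrations (lowest final 0.59 nM NPC, 0.78 nM MIPE). Cell viability: CellTiter-Glo after 48 h incubation, 15 min room-temperature development, luminescence imaging.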

[11] = qHTS of pediatric cancer cell lines to identify multiple opportunities for drug repurposing: Primary screen for NB-EBc1 cells (AID 1347095); further: potency means the concentration at half of the fitted maximal effect
Procedure, shortened: as §2

[12] = qHTS of pediatric cancer cell lines to identify multiple opportunities for drug repurposing: Primary screen for TC32 cells (AID 1347089); further: nearly all actives have a fitted effect of over 60% in size; further: potency means the concentration at half of the fitted maximal effect
Procedure, shortened: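 qHTS, TC32, 48 h drug treatment, CellTiter-Glo luminescence as a proxy for metabolically active cells; primary top concentration 46 µM (MIPE 11-pt, NPC 8-pt); confirmatory 11-pt.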

[13] = Identifying Small Molecule Inhibitors of Pancreatic Cancer Stem Cells (A278, Adherent) (AID 1259361); further: nearly all actives have a fitted effect of over 35% in size
Procedure, shortened: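 Adherent (2D) versus sphere (3D) formats; spheres generated 14 d in SCM beforehand. Compound transferred by pin tool after 4 h, 48 h incubation, CellTiter-Glo endpoint.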

O=C(c1ccc(Nc2nccc(-c3cc4ccccc4s3)n2)cc1)N1CCC(N2CCCC2)CC1
active: Potency [1] 23.5 µM | Potency [2] 6.51 µM | Potency [3] 8.33 µM and 16.4 µM and 20.6 µM | Potency [4] 6.62 µM | Potency [5] 23.5 µM | Potency [6] 13.2 µM | Potency [7] 7.43 µM | Potency [8] 5.26 µM

COC(=O)[C@]12CCC(C)(C)C[C@@H]1[C@@H]1C(=O)C=C3[C@@]4(C)C=C(C#N)C(=O)C(C)(C)[C@@H]4CC[C@@]3(C)[C@]1(C)CC2
active: Potency [1] 2.35 µM | Potency [9] 2.96 µM | Potency [3] 0.743 µM | Potency [4] 1.32 µM | Potency [5] 0.59 µM | Potency [6] 0.235 µM | Potency [7] 0.372 µM | Potency [8] 0.372 µM | Potency [10] 0.685 µM | Potency [11] 0.264 µM

Nc1ccccc1NC(=O)c1ccc(CNC(=O)OCc2cccnc2)cc1
active: Potency [3] 11.8 µM and 9.2 µM | Potency [12] 8.29 µM | Potency [5] 4.69 µM | Potency [6] 4.18 µM | Potency [7] 1.48 µM | Potency [8] 0.0935 µM | Potency [10] 3.85 µM | Potency [11] 1.32 µM
inactive: Potency [1] | Potency [4]

CC1(C)OC2=C(C(=O)c3ccccc3C2=O)[C@H](NCc2ccccc2)[C@H]1O
active: Potency [1] 23.5 µM | Potency [9] 3.32 µM | Potency [3] 9.35 µM | Potency [12] 18.6 µM | Potency [5] 5.9 µM | Potency [6] 7.43 µM | Potency [7] 0.469 µM | Potency [8] 1.48 µM | Potency [10] 8.63 µM | Potency [11] 2.35 µM

Cc1cnc(-c2cnc(NCCNc3ccc(C#N)cn3)nc2-c2ccc(Cl)cc2Cl)[nH]1
active: Potency [5] 14.8 µM | Potency [7] 1.87 µM | Potency [8] 0.105 µM
inactive: Potency [1] | Potency [3] | Potency [4] | Potency [12] | Potency [10]

Nc1ccc(C(=O)c2cc3c(ccc4ccccc43)[nH]2)cc1
active: Potency [9] 2.96 µM | Potency [3] 1.18 µM | Potency [4] 18.7 µM | Potency [12] 7.39 µM | Potency [6] 2.35 µM | Potency [7] 2.96 µM | Potency [8] 2.09 µM | Potency [11] 1.66 µM
inactive: Potency [1]

CC(C)=CCCC(C)=CCCC(C)=CCSc1ccccc1C(=O)O
inactive: Potency [1]
active: Potency [3] 1.32 µM | Potency [6] 0.833 µM | Potency [7] 5.9 µM | Potency [8] 0.743 µM | Potency [10] 7.69 µM | Potency [11] 5.9 µM

COc1ccc(CC2SC(=O)NC2=O)cc1C(=O)NCc1ccc(C(F)(F)F)cc1 (centres undefined)
inactive: Potency [1] | Potency [3] | Potency [4] | Potency [12] | Potency [5] | Potency [6] | Potency [7]

Cc1cc(Nc2cc(N3CCN(C)CC3)nc(Sc3ccc(NC(=O)C4CC4)cc3)n2)n[nH]1
active: Potency [2] 0.231 µM | Potency [4] 9.35 µM | Potency [7] 11.8 µM | Potency [8] 0.418 µM | Potency [11] 0.935 µM
inactive: Potency [1] | Potency [10]

CNc1nccc(-c2cccnc2Oc2cc(C(=O)Nc3cccc(C(F)(F)F)c3)ccc2C)n1
inactive: Potency [2] | Potency [12]
inactive and 16.4 µM (active): Potency [3]
active: Potency [1] 18.7 µM | Potency [5] 14.8 µM | Potency [6] 9.35 µM | Potency [7] 2.96 µM | Potency [8] 3.72 µM | Potency [11] 3.32 µM

CC(C)(C)OC(=O)Nc1ccc(-c2cc(C(=O)NCCCCCCC(=O)NO)no2)cc1
active: Potency [1] 16.6 µM | Potency [3] 8.33 µM | Potency [4] 26.4 µM | Potency [12] 9.3 µM | Potency [5] 4.69 µM | Potency [6] 1.48 µM | Potency [7] 2.96 µM | Potency [8] 0.833 µM | Potency [10] 5.44 µM | Potency [11] 1.18 µM

COc1cc(OC2CCN(C)CC2)ccc1Nc1ncc2c(n1)n(C1CCCC1)c(=O)n2C
active: Potency [1] 20.9 µM | Potency [9] 2.96 µM | Potency [3] 3.72 µM | Potency [5] 23.5 µM | Potency [6] 16.6 µM | Potency [7] 14.8 µM

COc1cc2c(Oc3ccc(NC(=O)C4(C(=O)Nc5ccc(F)cc5)CC4)cc3F)ccnc2cc1OCCCN1CCOCC1
active: Potency [1] 23.5 µM | Potency [3] 935 nM and 5.17 µM | Potency [12] 5.87 µM | Potency [5] 18.7 µM | Potency [6] 0.0118 µM | Potency [7] 2.35 µM | Potency [8] 0.743 µM | Potency [11] 4.18 µM

CCN(CC)CCCCNc1ncc2cc(-c3cc(OC)cc(OC)c3)c(NC(=O)NC(C)(C)C)nc2n1
active: IC50 (viability decrease) [13] 5.26 µM | Potency [2] 23.1 µM | Potency [6] 14.8 µM | Potency [7] 18.7 µM | Potency [8] 23.5 µM | Potency [10] 19.3 µM
inactive: Potency [9] | Potency [12] | Potency [5]

Fc1cc(-c2cccc3ncc(-c4cnn(C5CCNCC5)c4)nc23)cc(F)c1CN1CCOCC1
active: IC50 (viability decrease) [13] 20.9 µM | Potency [3] 20.9 µM and 20.6 µM | Potency [4] 20.9 µM | Potency [6] 16.6 µM | Potency [7] 18.7 µM | Potency [8] 14.8 µM
